The record followed here is the supplement of paper PMC3842684.

The test system of the first test is P. falciparum NF54-pfs16-GFP early (I-III) stage gametocytes. The test can be described thus: relative % inhibition of viable gametocyte number; higher = more gametocytocidal. To be noted: 0.5 µM; stage: early (I-III) gametocyte; incubation 72 h. The method, boiled down:
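Viable gametocytes were counted by confocal imaging as elongated GFP objects carrying MitoTracker Red signal above a cut-off, after 72 h of compound exposure (5 or 0.5 µM) at 37°C in 5% CO2 and 5% O2 and overnight staining. The NF54 pfs16-GFP gametocytes had been magnet-isolated at early (I/IIa, day 2) or late (day 8) stage and plated at 10% parasitaemia, 0.1% haematocrit in 384-well poly-D-lysine imaging plates. Relative inhibition was normalised to vehicle and positive-control wells within each plate.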
`CC1CCN(Cc2c(O)ccc3cc(-c4nc5ccccc5s4)c(=O)oc23)CC1`: the relative % inhibition is 2.97%.
Take `FC(F)(F)c1ccc(Nc2nnnc3ccccc23)cc1`: the relative % inhibition was determined as 7.13%.
Take `CC(C)OCc1cc(CN2CCN(c3cccc(Cl)c3)CC2)c(O)c2ncccc12`: the relative % inhibition was determined as 10.9%.
`Nc1ccn(C2O[C@H](CO)[C@@H](O)[C@H]2O)c(=O)n1` (stereo partly specified): the relative % inhibition was -12.7%.
Same read-out and setting: as for `COc1ccccc1CNC(=O)CCn1c(=O)[nH]c2ccsc2c1=O`, the figure is 16.9%; as for `C=C(C)CCC(C)N1CCC(N2CCC(C(=O)NCCc3ccccc3)CC2)CC1` (stereo unspecified), -2.27%.
On to `OC(CNCc1ccccc1)Cn1c2ccccc2c2ccccc21` (stereo unspecified), for which the relative % inhibition amounted to 0.736%.
On to `CCOc1cc(Br)c(C(C)NC(=O)c2cccc(OC)c2)cc1OCC` (stereo unspecified), for which the relative % inhibition stood at 9.37%.
In the case of `COc1nc(Nc2ccc(C(C)C)cc2)nc(OC)n1`, the relative % inhibition stood at 24.9%.
In the case of `Cc1ccc(OCCCCCCNCCO)c(C)c1`, the relative % inhibition is 2.04%.
As to `COc1ccc(-c2nonc2NC(=O)c2cccc(Cl)c2)cc1OC`, the relative % inhibition came to 31.7%.
For the compound `CCOC(=O)c1cnc2ccc(OC)cc2c1Nc1ccc(N2CCN(C)CC2)cc1`, the relative % inhibition stood at 53%.
As for `O=C(CCc1ccccc1)c1ccccc1OCC(O)CN1CCCCC1` (stereo unspecified), the relative % inhibition is 12.7%.
Take `CC(C)CNC(=O)c1c(N)n(CCc2ccccc2F)c2nc3ccccc3nc12`: the relative % inhibition was -1.27%.
Regarding `CCOC(=O)c1ccc2nc(-c3ccccc3)cc(O)c2c1`, the relative % inhibition turned out to be 2.53%.
Turning to `Clc1ccc2[nH]c3c(NCCCN4CCOCC4)ncnc3c2c1`, the relative % inhibition is 61.4%.
Take `CCC(O)c1ccc(Br)cc1NC(=O)c1cccc(Cl)c1` (stereo unspecified): the relative % inhibition was determined as 3.28%.
On the same count and under the same terms, the value for `CC(C)(C)CC(C)(C)NCC(O)COc1ccc2c(c1)CCC2` (stereo unspecified) was -11.4%; that for `Cc1ccc(-c2nc3ccccc3o2)cc1NCc1cc(Cc2ccccc2)ccc1O` was 9.8%; that for `Cn1c(C(=O)c2cccc3ccccc23)nc2ccccc21` was 3.04%.
As to `O=c1nc(C=Cc2ccc(Br)cc2)oc2ccccc12`, the relative % inhibition amounted to 10.7%.
Same read-out and setting: the value for `Brc1ccc(Nc2nc3ccccc3nc2Nc2ccc(Br)cc2)cc1` was 38.5%; that for `O=C(CCl)NCCOc1ccc(Cl)cc1Cl` was 24%.
With `CCOc1c(Cl)cc(CNCC(O)c2ccccc2)cc1OC` (stereo unspecified), the relative % inhibition is -19.6%.
The same measure, in the same setting: the value for `O=C(NC(c1ccccc1)c1ccc2cccnc2c1O)c1ccccc1` (stereo unspecified) was 31.4%.
For the compound `Cc1ccc2cc3c(N)c4c(C)ccc(C)c4nc3nc2c1`, the relative % inhibition came to 4.09%.
Still for that read-out and setting: as for `CCOc1ccc(-c2nonc2NC(=O)c2cccc(C)c2)cc1OCC`, the figure is 31.4%.
As for `Cn1c(=O)c2cc(C(=O)NCCCN3CCCCCC3)sc2c2ccccc21`, the relative % inhibition is 13.6%.
Regarding `Cc1ccc(-c2cc3c(nn2)-c2ccccc2C3=O)cc1`, the relative % inhibition was 2.74%.
Regarding `CCCN(CCC)CC(O)COc1ccccc1C(=O)Nc1ccccc1` (stereo unspecified), the relative % inhibition stood at 22.5%.
As for `CCOc1ccc(C=Cc2nc(=O)c3ccccc3o2)cc1`, the relative % inhibition amounted to 4.08%.
For `Cc1ccccc1OCCSc1nc2ccc(NC(=O)c3ccccc3)cc2s1`, the relative % inhibition was found to be 24.2%.
Consider `CCOc1cc(Cl)c(C(C)NC(=O)c2ccccc2)cc1OCC` (stereo unspecified), for which the relative % inhibition was 15.1%.
For the compound `CCCCCCc1cc2cc(-c3csc(C=Cc4ccccc4)n3)c(=O)oc2cc1O`, the relative % inhibition turned out to be 18.9%.
For `Clc1ccc2c(N3CCCC3)ccnc2c1`, the relative % inhibition was determined as 21.2%.
`COc1cccc(C=Cc2nc(=O)c3ccccc3o2)c1OC`: the relative % inhibition was -6.76%.
Still for that read-out and setting: as for `Cc1cc(NC(=O)c2ccc(-c3ccccc3)cc2)no1`, the figure is -6.51%; as for `CCc1c(C)c(=N)c2ccccc2n1C`, -1.08%.

The test is the same for the next values; noted with them: 5 µM; stage: early (I-III) gametocyte; incubation 72 h.
`CC1CCN(Cc2c(O)ccc3cc(-c4nc5ccccc5s4)c(=O)oc23)CC1`: the relative % inhibition came to 94.7%.
In the case of `FC(F)(F)c1ccc(Nc2nnnc3ccccc23)cc1`, the relative % inhibition came out at 2.85%.
With `CC(C)OCc1cc(CN2CCN(c3cccc(Cl)c3)CC2)c(O)c2ncccc12`, the relative % inhibition was found to be 96.4%.
Regarding `Nc1ccn(C2O[C@H](CO)[C@@H](O)[C@H]2O)c(=O)n1` (stereo partly specified), the relative % inhibition was 9.7%.
Consider `COc1ccccc1CNC(=O)CCn1c(=O)[nH]c2ccsc2c1=O`, for which the relative % inhibition came out at 2.5%.
`C=C(C)CCC(C)N1CCC(N2CCC(C(=O)NCCc3ccccc3)CC2)CC1` (stereo unspecified): the relative % inhibition is 49.4%.
Regarding `OC(CNCc1ccccc1)Cn1c2ccccc2c2ccccc21` (stereo unspecified), the relative % inhibition worked out at 89.9%.
Regarding `CCOc1cc(Br)c(C(C)NC(=O)c2cccc(OC)c2)cc1OCC` (stereo unspecified), the relative % inhibition was 46.2%.
For `COc1nc(Nc2ccc(C(C)C)cc2)nc(OC)n1`, the relative % inhibition was 0.105%.
With `Cc1ccc(OCCCCCCNCCO)c(C)c1`, the relative % inhibition is 30.1%.
Turning to `COc1ccc(-c2nonc2NC(=O)c2cccc(Cl)c2)cc1OC`, the relative % inhibition is -10.8%.
As for `CCOC(=O)c1cnc2ccc(OC)cc2c1Nc1ccc(N2CCN(C)CC2)cc1`, the relative % inhibition is 24.4%.
Turning to `O=C(CCc1ccccc1)c1ccccc1OCC(O)CN1CCCCC1` (stereo unspecified), the relative % inhibition was found to be 96.8%.
Same read-out and setting: as for `CC(C)CNC(=O)c1c(N)n(CCc2ccccc2F)c2nc3ccccc3nc12`, the figure is 3.8%.
Take `CCOC(=O)c1ccc2nc(-c3ccccc3)cc(O)c2c1`: the relative % inhibition turned out to be 2.35%.
Consider `Clc1ccc2[nH]c3c(NCCCN4CCOCC4)ncnc3c2c1`, for which the relative % inhibition amounted to 97.5%.
Turning to `CCC(O)c1ccc(Br)cc1NC(=O)c1cccc(Cl)c1` (stereo unspecified), the relative % inhibition was determined as 93.3%.
With `CC(C)(C)CC(C)(C)NCC(O)COc1ccc2c(c1)CCC2` (stereo unspecified), the relative % inhibition worked out at 78.8%.
For the compound `Cc1ccc(-c2nc3ccccc3o2)cc1NCc1cc(Cc2ccccc2)ccc1O`, the relative % inhibition came out at 95.1%.
In the case of `Cn1c(C(=O)c2cccc3ccccc23)nc2ccccc21`, the relative % inhibition was found to be 19.9%.
Turning to `O=c1nc(C=Cc2ccc(Br)cc2)oc2ccccc12`, the relative % inhibition was -18.8%.
For the compound `Brc1ccc(Nc2nc3ccccc3nc2Nc2ccc(Br)cc2)cc1`, the relative % inhibition amounted to 103%.
On to `O=C(CCl)NCCOc1ccc(Cl)cc1Cl`, for which the relative % inhibition was 9.39%.
Regarding `CCOc1c(Cl)cc(CNCC(O)c2ccccc2)cc1OC` (stereo unspecified), the relative % inhibition stood at 13.9%.
`O=C(NC(c1ccccc1)c1ccc2cccnc2c1O)c1ccccc1` (stereo unspecified): the relative % inhibition came out at 95.3%.
Same read-out and setting: the value for `Cc1ccc2cc3c(N)c4c(C)ccc(C)c4nc3nc2c1` was 91%.
Take `CCOc1ccc(-c2nonc2NC(=O)c2cccc(C)c2)cc1OCC`: the relative % inhibition came out at 94.4%.
As for `Cn1c(=O)c2cc(C(=O)NCCCN3CCCCCC3)sc2c2ccccc21`, the relative % inhibition amounted to 27.4%.
For `Cc1ccc(-c2cc3c(nn2)-c2ccccc2C3=O)cc1`, the relative % inhibition was 95%.
With `CCCN(CCC)CC(O)COc1ccccc1C(=O)Nc1ccccc1` (stereo unspecified), the relative % inhibition was 101%.
As to `CCOc1ccc(C=Cc2nc(=O)c3ccccc3o2)cc1`, the relative % inhibition turned out to be 22.2%.
For `Cc1ccccc1OCCSc1nc2ccc(NC(=O)c3ccccc3)cc2s1`, the relative % inhibition was 20.2%.
Turning to `CCOc1cc(Cl)c(C(C)NC(=O)c2ccccc2)cc1OCC` (stereo unspecified), the relative % inhibition is 34.5%.
The same measure, in the same setting: as for `CCCCCCc1cc2cc(-c3csc(C=Cc4ccccc4)n3)c(=O)oc2cc1O`, the figure is 101%; as for `Clc1ccc2c(N3CCCC3)ccnc2c1`, 65.9%.
Turning to `COc1cccc(C=Cc2nc(=O)c3ccccc3o2)c1OC`, the relative % inhibition is -17.9%.
In the case of `Cc1cc(NC(=O)c2ccc(-c3ccccc3)cc2)no1`, the relative % inhibition turned out to be 24.9%.
Consider `CCc1c(C)c(=N)c2ccccc2n1C`, for which the relative % inhibition amounted to 8.52%.
